Holding throughout (design): scale not given: direction of the effect not stated beside the values
The target in assay [1] is Protein translocase subunit SecA (Escherichia coli (strain K12)) (UniProt P10408). Description: Assay to Identify E. coli SecA ATPase Inhibitors. Type of assay: functional. The conditions noted are these: 30 µM.
The target in assay [2] is T1, Ubiquitin-activating enzyme e1, putative (Leishmania donovani (strain BPK282A1)) (UniProt E9BSI1).
T1 sequence (whole entry): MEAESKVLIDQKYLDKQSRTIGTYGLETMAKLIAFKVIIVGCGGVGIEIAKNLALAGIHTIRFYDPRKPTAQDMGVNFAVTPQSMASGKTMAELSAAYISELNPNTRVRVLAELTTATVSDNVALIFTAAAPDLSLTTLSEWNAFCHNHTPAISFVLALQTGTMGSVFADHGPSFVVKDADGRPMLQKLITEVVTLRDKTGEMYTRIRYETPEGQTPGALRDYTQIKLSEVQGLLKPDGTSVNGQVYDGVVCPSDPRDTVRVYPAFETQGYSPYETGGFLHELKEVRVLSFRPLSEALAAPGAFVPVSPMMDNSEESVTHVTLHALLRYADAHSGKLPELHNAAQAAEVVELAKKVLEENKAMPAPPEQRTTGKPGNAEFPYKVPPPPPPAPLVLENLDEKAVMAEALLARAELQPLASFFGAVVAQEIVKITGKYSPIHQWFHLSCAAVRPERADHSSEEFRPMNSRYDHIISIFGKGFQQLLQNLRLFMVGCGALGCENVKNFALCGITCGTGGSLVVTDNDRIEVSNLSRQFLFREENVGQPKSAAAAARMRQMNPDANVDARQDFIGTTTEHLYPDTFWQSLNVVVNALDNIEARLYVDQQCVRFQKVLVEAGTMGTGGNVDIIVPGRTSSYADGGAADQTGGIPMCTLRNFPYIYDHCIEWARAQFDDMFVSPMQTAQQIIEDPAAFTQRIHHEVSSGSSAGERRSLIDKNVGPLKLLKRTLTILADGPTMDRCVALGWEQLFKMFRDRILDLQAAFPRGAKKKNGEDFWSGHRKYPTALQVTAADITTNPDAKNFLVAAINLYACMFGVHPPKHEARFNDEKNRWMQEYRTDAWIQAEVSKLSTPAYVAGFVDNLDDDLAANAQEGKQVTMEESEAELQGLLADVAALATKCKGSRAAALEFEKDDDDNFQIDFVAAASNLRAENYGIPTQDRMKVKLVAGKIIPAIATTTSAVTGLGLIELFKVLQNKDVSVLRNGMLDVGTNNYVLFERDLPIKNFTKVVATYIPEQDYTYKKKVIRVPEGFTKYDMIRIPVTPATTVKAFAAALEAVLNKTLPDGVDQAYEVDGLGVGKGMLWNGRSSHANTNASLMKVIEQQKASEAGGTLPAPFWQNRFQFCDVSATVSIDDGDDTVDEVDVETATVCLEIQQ
Description: Leishmania donovani Ubiquitin Activating Enzyme (LdE1). Type of assay: functional. The note with it: 30 µM.

The target in assay [3] is AMP-activated protein kinase, AMPK (Homo sapiens) (UniProt P54646+O43741+P54619+Q9UGJ0+Q9Y478+Q13131+Q9UGI9). Description: AMP-dependent Kinase enzyme assay. An in vitro enzyme assay that detects ADP turnover that is directly proportional to AMPK activity. This uses naive AMPK that is activated during the assay with MK-8722. Type of assay: functional. The note with it: 30 µM.

In assay [4] the target is Sialic acid-binding Ig-like lectin 9 (Homo sapiens) (UniProt Q9Y336). The experiment in a line: Hs-Siglec9 ALPHAscreen SOP 20170721. The note with it: 10 µM. (In general: Bead proximity is the source of the signal in Alpha formats.)
Sequence of Sialic acid-binding Ig-like lectin 9 (Homo sapiens) (Q9Y336 whole entry): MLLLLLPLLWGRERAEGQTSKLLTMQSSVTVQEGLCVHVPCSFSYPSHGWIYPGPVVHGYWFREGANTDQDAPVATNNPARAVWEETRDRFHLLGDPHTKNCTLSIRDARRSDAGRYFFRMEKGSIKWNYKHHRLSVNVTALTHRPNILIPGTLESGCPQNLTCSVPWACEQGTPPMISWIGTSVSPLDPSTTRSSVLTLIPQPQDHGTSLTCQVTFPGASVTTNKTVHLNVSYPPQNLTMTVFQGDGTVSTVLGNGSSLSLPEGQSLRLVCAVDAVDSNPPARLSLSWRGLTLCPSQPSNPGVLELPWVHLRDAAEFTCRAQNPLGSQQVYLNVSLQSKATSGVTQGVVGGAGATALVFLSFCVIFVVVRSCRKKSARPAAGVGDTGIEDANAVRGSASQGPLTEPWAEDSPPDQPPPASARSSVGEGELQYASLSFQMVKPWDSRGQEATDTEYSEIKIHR
The subject of the next assay is Trypanosoma cruzi. Description: Trypanosoma cruzi phosphomannomutase and mannose-1-phosphate guanylyltransferase assay. Type of assay: functional. The conditions noted are these: 10 µM.
The target in assay [5] is T2, Arginase-2, mitochondrial (Homo sapiens) (UniProt P78540).
T2 sequence (whole entry): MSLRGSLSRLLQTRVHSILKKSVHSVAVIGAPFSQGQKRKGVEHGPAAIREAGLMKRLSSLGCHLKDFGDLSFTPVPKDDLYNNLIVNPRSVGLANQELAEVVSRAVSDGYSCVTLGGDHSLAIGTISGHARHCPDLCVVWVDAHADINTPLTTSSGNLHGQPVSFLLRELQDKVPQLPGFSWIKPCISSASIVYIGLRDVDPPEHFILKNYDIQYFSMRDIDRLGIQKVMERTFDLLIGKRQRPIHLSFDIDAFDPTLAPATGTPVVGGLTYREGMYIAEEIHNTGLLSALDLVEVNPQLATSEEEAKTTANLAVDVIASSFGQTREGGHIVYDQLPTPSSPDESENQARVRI
Description: in vitro enzyme assay to detect the production of urea directly proportional to the activity of Arginase II. Further: in the data most compounds retested in dose-response had high values. Type of assay: functional. The note with it: 33.3 µM.

For assay [6], the target named is T3, Proteasome subunit beta (Trypanosoma cruzi) (UniProt O96673).
T3 sequence (whole entry): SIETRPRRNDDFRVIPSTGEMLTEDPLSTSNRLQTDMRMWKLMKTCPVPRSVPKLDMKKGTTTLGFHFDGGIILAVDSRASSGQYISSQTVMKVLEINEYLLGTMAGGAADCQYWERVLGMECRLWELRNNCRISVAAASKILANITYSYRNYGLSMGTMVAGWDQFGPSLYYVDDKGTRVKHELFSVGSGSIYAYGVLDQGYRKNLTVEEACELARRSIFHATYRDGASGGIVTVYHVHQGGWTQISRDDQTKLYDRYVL
Description: Trypanosoma cruzi proteasome chymotrypsin-like activity (TcProtChymo) assay. Further: in the data most compounds retested in dose-response had high values. The class given is functional. The note with it: 9.37 µM.

For the next assay, the species on record is Homo sapiens. The experiment in a line: To identify inhibition of the IFN signalling (Jak-Stat) pathway via expression of an eGFP reporter gene under the control of an IFN-stimulated response element (ISRE) containing MxA promoter. Type of assay: functional. The conditions noted are these: 30 µM.
For assay [7], the target named is T4, Tyrosyl-tRNA synthetase, putative (Trypanosoma cruzi (strain CL Brener)) (UniProt Q4DSP6).
T4 sequence (whole entry): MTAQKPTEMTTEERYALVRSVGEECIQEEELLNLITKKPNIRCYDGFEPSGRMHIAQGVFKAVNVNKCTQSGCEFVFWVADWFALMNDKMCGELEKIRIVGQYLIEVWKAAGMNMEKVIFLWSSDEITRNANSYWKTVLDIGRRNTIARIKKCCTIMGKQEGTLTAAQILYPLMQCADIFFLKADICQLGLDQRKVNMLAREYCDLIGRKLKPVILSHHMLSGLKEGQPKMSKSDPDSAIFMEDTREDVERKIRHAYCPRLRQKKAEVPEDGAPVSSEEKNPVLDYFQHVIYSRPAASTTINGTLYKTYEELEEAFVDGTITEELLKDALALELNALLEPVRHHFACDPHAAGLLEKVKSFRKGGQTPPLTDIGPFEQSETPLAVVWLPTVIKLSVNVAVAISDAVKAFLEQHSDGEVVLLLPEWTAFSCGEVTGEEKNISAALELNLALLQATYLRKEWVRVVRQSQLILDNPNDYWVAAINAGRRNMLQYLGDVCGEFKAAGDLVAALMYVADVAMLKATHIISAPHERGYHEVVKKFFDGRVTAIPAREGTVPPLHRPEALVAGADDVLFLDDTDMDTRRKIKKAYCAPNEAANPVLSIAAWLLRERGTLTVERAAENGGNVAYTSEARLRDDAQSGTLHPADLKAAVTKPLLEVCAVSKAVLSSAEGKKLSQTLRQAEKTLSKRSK
The experiment in a line: Trypanosoma cruzi tyrosyl tRNA synthetase (TcYRS) _High Tyrosine SOP. Further: in the data most compounds retested in dose-response had high values. Type of assay: functional. The conditions noted are these: 30 µM.

Assay [8] concerns the target T4, Tyrosyl-tRNA synthetase, putative (Trypanosoma cruzi (strain CL Brener)). Description: Trypanosoma cruzi tyrosyl tRNA synthetase (TcYRS) SOP. The conditions noted are these: 30 µM. The class given is functional.
The target of assay [9] is Chromo domain-containing protein 1 (Saccharomyces cerevisiae (strain ATCC 204508 / S288c) (Baker's yeast)) (UniProt P32657). Description: ScCHD-1 Enzyme Inhibition Assay. Further: in the data most compounds retested in dose-response had high values. The class given is functional. The conditions noted are these: 30 µM.
Sequence of Chromo domain-containing protein 1 (Saccharomyces cerevisiae (strain ATCC 204508 / S288c) (Baker's yeast)) (P32657 whole entry, the tested form may be a part): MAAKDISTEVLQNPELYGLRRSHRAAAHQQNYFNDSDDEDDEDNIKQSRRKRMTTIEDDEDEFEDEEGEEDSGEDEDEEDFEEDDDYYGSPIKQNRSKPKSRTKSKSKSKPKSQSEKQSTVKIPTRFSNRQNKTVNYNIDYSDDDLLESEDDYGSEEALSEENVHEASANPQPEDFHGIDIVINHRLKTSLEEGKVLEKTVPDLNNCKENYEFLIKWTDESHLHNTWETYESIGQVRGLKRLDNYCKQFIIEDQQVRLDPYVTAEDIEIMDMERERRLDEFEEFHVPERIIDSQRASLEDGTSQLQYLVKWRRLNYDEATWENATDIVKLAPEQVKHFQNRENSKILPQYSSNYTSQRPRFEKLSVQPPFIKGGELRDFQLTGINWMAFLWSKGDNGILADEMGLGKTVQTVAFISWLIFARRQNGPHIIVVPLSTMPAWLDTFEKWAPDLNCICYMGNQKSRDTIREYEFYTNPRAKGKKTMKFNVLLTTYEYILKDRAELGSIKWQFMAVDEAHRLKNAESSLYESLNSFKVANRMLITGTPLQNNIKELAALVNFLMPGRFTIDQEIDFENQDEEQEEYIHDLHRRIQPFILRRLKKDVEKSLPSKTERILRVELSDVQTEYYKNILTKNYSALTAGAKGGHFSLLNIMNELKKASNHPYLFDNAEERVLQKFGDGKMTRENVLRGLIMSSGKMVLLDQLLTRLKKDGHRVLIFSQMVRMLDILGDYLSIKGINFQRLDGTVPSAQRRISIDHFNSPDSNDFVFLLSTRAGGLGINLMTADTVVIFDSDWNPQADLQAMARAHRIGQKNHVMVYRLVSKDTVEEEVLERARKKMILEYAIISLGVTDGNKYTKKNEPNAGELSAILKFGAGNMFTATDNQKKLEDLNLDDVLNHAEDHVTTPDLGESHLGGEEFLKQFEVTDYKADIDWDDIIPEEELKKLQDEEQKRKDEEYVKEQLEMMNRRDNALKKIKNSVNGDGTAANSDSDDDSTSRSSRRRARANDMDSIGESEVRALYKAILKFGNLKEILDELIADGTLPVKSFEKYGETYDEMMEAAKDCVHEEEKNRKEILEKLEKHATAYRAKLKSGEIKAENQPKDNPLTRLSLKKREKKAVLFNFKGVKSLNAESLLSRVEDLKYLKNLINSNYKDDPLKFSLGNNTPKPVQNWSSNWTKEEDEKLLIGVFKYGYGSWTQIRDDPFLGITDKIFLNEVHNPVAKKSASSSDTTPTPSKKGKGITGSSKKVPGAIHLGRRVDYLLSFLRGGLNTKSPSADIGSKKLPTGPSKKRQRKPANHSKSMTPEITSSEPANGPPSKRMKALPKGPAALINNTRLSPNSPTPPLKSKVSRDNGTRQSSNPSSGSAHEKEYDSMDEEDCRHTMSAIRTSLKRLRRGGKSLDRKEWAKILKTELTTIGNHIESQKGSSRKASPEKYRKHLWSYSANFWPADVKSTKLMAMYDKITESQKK

For some of these results: Measured potencies and affinities stand elsewhere.

For eight molecules, Percent Effect results are on record in ChEMBL document CHEMBL3988442, “University of Dundee, Small-Polar-MMV Screening Library” (2021).

Sequence of Protein translocase subunit SecA (Escherichia coli (strain K12)) (P10408 whole entry): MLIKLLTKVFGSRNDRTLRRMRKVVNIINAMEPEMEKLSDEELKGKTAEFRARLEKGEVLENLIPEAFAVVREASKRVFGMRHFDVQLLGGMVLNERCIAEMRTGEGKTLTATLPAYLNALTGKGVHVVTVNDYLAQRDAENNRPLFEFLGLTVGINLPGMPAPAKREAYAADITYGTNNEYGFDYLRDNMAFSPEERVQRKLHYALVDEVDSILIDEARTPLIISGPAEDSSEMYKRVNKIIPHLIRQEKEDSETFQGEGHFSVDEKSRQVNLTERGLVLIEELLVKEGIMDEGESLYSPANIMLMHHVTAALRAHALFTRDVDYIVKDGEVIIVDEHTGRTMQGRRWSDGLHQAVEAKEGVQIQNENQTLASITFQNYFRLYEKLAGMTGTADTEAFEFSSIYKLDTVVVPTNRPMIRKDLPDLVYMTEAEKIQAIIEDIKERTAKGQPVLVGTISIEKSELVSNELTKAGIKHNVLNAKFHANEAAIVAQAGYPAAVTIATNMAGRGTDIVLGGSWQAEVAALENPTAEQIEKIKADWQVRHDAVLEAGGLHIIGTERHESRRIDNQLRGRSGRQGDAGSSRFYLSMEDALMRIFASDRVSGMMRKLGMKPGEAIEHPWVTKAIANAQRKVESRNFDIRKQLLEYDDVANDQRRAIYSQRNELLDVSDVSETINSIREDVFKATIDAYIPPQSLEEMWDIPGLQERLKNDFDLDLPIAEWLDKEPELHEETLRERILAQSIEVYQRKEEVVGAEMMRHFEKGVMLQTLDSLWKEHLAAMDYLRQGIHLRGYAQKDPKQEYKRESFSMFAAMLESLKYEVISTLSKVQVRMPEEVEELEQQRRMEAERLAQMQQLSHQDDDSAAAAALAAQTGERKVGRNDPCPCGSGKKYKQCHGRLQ

Take `CC(=O)N1CC(Cc2nccc3ccn(C)c23)C1`: the Percent Effect in assay [1] was -2.79%; in assay [2], 24%; in assay [3], 0.304%; in assay [4], -7.93%; with Trypanosoma cruzi it was 1.18%; in assay [5] it was 3.96%. Besides, the Percent Effect in assay [6] is 22.6%; in the assay listed under Homo sapiens it was 1.82%; in assay [7], 1.06%; in [8], 16.7%; in [9] it was -6.59%.

For the molecule `CCN1CCN(C(=O)C(C)N2CCN(Cc3nccn3C)CC2)CC1` (stereo not drawn), the Percent Effect was -3.29% in assay [1]; 2.7% in assay [2]; -1.16% in assay [3]; 6.16% in assay [4]; 6.59% with Trypanosoma cruzi; -4.99% in assay [5]. Also, the Percent Effect in assay [6] was 1.08%; in the assay listed under Homo sapiens, -7.4%; in assay [7], 0.99%; in assay [8] it was 3.66%; in assay [9], 2.46%.

Turning to `CC(c1ccc(Cl)cc1)N1CCN(CCNS(C)(=O)=O)CC1` (stereo not drawn), the Percent Effect in [1] was -4%; in assay [2], -2.7%; in [3], -2.79%; in assay [4] it was 66.6%; in the assay with Trypanosoma cruzi, 3.28%; in [5], 0.952%. Further, the Percent Effect is 10.7% in assay [6]; 4.77% in the assay filed under Homo sapiens; 4.76% in assay [7]; 19.5% in assay [8]; -8.23% in assay [9].

For the molecule `O=S1(=O)CCN(Cc2cccnc2)[C@H]2CCN(c3ncccn3)CC[C@H]21`, the Percent Effect was -8.77% in assay [1]; -2.7% in assay [2]; -0.0275% in [3]; 20.3% in assay [4]; -3.91% with Trypanosoma cruzi; -0.417% in [5]. In addition, the Percent Effect in assay [6] was -2.62%; in the assay listed under Homo sapiens, 16.4%; in [7], 3.96%; in [8] it was -1.22%; in assay [9], 0.188%.

With `O=C(N[C@@H]1CCNC[C@H]1O)c1ccc(F)c(Cl)c1`, the Percent Effect was -3.79% in assay [1]; 5.41% in assay [2]; 0.871% in [3]; 3.76% in assay [4]; -3.09% with Trypanosoma cruzi; -1.43% in assay [5]. Besides, the Percent Effect in assay [6] is 1.21%; in the assay listed under Homo sapiens it was -2.61%; in assay [7], 3.7%; in assay [8], 9.76%; in assay [9], -2.77%.

For the molecule `Cn1cc(CNc2ncnc3c2CCN(Cc2ccsc2)CC3)cn1`, the Percent Effect in assay [1] is -6.16%; in assay [2] it was 13.3%; in assay [3] it was -5.59%; in [4] it was 29.3%; with Trypanosoma cruzi, 4.97%; in assay [5], 7.29%. Also, the Percent Effect in assay [6] is 17.1%; in the assay filed under Homo sapiens, -4.35%; in assay [7], 4.92%; in assay [8], 16.1%; in [9] it was -0.968%.

For the molecule `CC(=O)N1CCCC(c2cnc(-c3c(C)nn(C)c3C)cn2)C1` (stereo not drawn), the Percent Effect is -2.17% in [1]; 0% in assay [2]; 6.16% in assay [3]; -0.374% in [4]; -2.17% in the assay with Trypanosoma cruzi; -1.17% in [5]. The Percent Effect in assay [6] was -4.67%; in the assay listed under Homo sapiens it was 8.02%; in assay [7], 2.13%; in assay [8], 6.41%; in [9], -1.64%.

In the case of `Cc1nc(C2CCCN(C(=O)Cn3ccccc3=O)C2)no1` (stereo not drawn), the Percent Effect is -0.276% in assay [1]; 0% in [2]; 3.05% in [3]; 1.79% in [4]; -0.564% in the assay with Trypanosoma cruzi; 4.6% in [5]. Also, the Percent Effect in assay [6] is -4.84%; in the assay listed under Homo sapiens, 8.71%; in assay [7] it was 2.45%; in [8], 4.88%; in assay [9] it was 3.7%.
